{
  "source": "paper PMC12136788",
  "binders": {"B1": {"name": "chr18:47247233:47247234:+_ENSMUSG00000042705_ENSMUST00000049388|mus_hu|motif|central (ssRNA)", "RNA": "GGGAGUUCUACAGUCCGACGAUCUUGUAUAUGGCUAUUUUCUUAAUUUUAUUCAUGUAAUUACCAAAGCUCUGUAUUCGGCGGAGGUACACAUCUUAUCUUGUAUCCAUGGACGCUCCUUGAUACAUUAUGGUAUCAUCCAGCCAACAGAGGAUUGAGCAUCA"}, "B2": {"name": "chr1:178670160:178670161:-_ENSMUSG00000057335_ENSMUST00000057037|mus_mus|FALSE|FALSE (ssRNA)", "RNA": "GGGAGUUCUACAGUCCGACGAUCCUGAGGCCUCGAGUCAACAGACCGACCGUUGUUUCCUUCUGGUGUUUUAGAAUGAACUAAUGGAGGUAUCUUUCGGAAGUUGAGACUUUCAUCAAAAACACGAUCAACCAACUCUUCUCUCAACAGAGGAUUGAGCAUCA"}, "B3": {"name": "98562344_98563384_6126_CDS_ENSG00000196367_ENST00000456197|human|control|control (ssRNA)", "RNA": "GGGAGUUCUACAGUCCGACGAUCCCAUGCUCAUCACUGCCAGGCGCGUCUUCACCAGCUCCAGACUCAGCAUCACCAGCUCGCUUGUACCUGAGGUGGCUUCGGUGCUUCCUGACGCUGCCUGAGGGUUUAAAUGCUCCCGGACAACAGAGGAUUGAGCAUCA"}, "B4": {"name": "33247490_33252972_1089_CDS_ENSG00000083642_ENST00000315596|human|control|control (ssRNA)", "RNA": "GGGAGUUCUACAGUCCGACGAUCCCUGCCCAAGUAGCACUGCCAAAGUGGCUUGUUUUGAGAAGCCAAUUCUGAAUCCUUUGCCCCAAACAUUUUUGCCAGUAGUUUAACAACUUGUAGGCGCUCCUCAUUAUCAUUGCUCUUCAACAGAGGAUUGAGCAUCA"}, "B5": {"name": "chr12:39756943:39756944:-_ENSG00000139116_ENST00000544797|hu_mus|hu_hu_hu_mus_False|1_18 (ssRNA)", "RNA": "GGGAGUUCUACAGUCCGACGAUCGGUUUGGCUGUUACCCCCAAGGGAAUCCUGCAAGAGUCUUGUCAGCUUAGAGUCUCUGUAAGGGACAUGGGUGGCUCUCUUGCUCUUGUCCCCCAAGGCACUUAUUACAUUCCCAAGUGCCAACAGAGGAUUGAGCAUCA"}, "B6": {"name": "chr2:224824363:224824364:+_ENSG00000135900_ENST00000258383|hu_mus|FALSE|FALSE (ssRNA)", "RNA": "GGGAGUUCUACAGUCCGACGAUCAGCUUCUUUCUCUAUGCCAAGGCUCUGACGUUUCGCCUCUUCGCUUUUGAUGUAGCAGCUAUUGAUAAAUGCAGUUUUGAGAAGGUCCAACGAAAAGGUUUCUUGUAAGCGAGAUCCAAACAACAGAGGAUUGAGCAUCA"}, "B7": {"name": "64079182_64079302_4442_3pUTR_ENSMUSG00000025959_ENSMUST00000114086|mouse|control|control (ssRNA)", "RNA": "GGGAGUUCUACAGUCCGACGAUCCCCACAGCCAACAAAGGACUCUGAAGCAAGCAAGCACCAUCAUGGUAUCUCAGUGCGCCCUGCUCCAAGAGAGAUCAGGAGCAGAUCACAAAGACCUCACUGAUACAAAAGAGAAAUUACCAACAGAGGAUUGAGCAUCA"}, "B8": {"name": "chr1:82457952:82457953:+_ENSG00000117114_ENST00000335786|hu_mus|motif|central (ssRNA)", "RNA": "GGGAGUUCUACAGUCCGACGAUCAGCUUUGCUGAAACAAUUUACAUGUCAUUAGAACUUUACCAUAAAAUAAAUUAAUUACGGAAUAUAGCCAGAAGGAAUAUGGAAGAGUAAUAUUUCUGUUUUAUUUUAUUUUUAUUUUAUCAACAGAGGAUUGAGCAUCA"}, "B9": {"name": "chr4:136876768:136876769:-_ENSMUSG00000006699_ENSMUST00000051477|mus_hu|FALSE|FALSE (ssRNA)", "RNA": "GGGAGUUCUACAGUCCGACGAUCAAAAAAAAAAAAAAACACACACACACAAAAAUUUUUUUUUUGAAACAACAAAAAAAAAUAGUACUAAUCACUUUUCUGACAAUACAAUUACUCAAAAUUAACUAGUACUGGGAGGGGGAACAACAGAGGAUUGAGCAUCA"}, "B10": {"name": "chr10:111893621:111893622:+_ENSG00000148700_ENST00000277900|hu_hu|motif|central (ssRNA)", "RNA": "GGGAGUUCUACAGUCCGACGAUCUAAUUCAGACAGAUAGCUGUUUAUGGUGAAUUAUAAUAAUACUUCAUGAGGGCAGAGCGGAUUAAAACUAGUAAUUGCUUAAAAUUCAAAGCCAUUUCUGGACAUAUAAAAUGAGAGAUGCAACAGAGGAUUGAGCAUCA"}, "B11": {"name": "chr8:104081237:104081238:+_ENSG00000155097_ENST00000518738|hu_mus|motif|central (ssRNA)", "RNA": "GGGAGUUCUACAGUCCGACGAUCAACACACAGAAUUAUGCAUACCAUGAUAUCAAGGAGGAAAAUACCUCUUUAAAUAAACGGUUCGGUUUAUAAAUAAACUCUGAUUUUUUUCAGUACACAUUUACAGACCUGAUCAAUAAACAACAGAGGAUUGAGCAUCA"}, "B12": {"name": "chr10:111893599:111893600:+_ENSG00000148700_ENST00000277900|hu_hu|FALSE|FALSE (ssRNA)", "RNA": "GGGAGUUCUACAGUCCGACGAUCAUUCAGACAGAUAGCUGUUUAUGGUGAAUUAUAAUAAUACUUCAUGAGGGCAGAGCUAAUUAAAACUAGUAAUUGCUUAAAAUUCAAAGCCAUUUCUGGACAUAUAAAAUGAGAGAUGAACAACAGAGGAUUGAGCAUCA"}, "B13": {"name": "94906243_94906363_1931_3pUTR_ENSG00000149212_ENST00000536441|human|control|control (ssRNA)", "RNA": "GGGAGUUCUACAGUCCGACGAUCAAAUAAAACACAUCAUUGCACAUUACAGCCGCAAAAAACAAAAAAAAAAAAACAAACGGCUAAACUUUGACACUAGAGAACUGAAUAAUUUUUGAUGCUAUAUCACAAAUAGCUUCAAUGCAACAGAGGAUUGAGCAUCA"}, "B14": {"name": "chrX:12193597:12193598:+_ENSMUSG00000031007_ENSMUST00000033313|mus_mus|motif|central (ssRNA)", "RNA": "GGGAGUUCUACAGUCCGACGAUCACAAAGCUAGUCUCUUCUGAAAUCAACAUAGUAUUUUUAAUAAUUUUAAUAUCUCGGCGGAACCACACGGAUCACCAAACUUGCAGAAGAGAUUAAAAACAGCUAGCUUGCUAGUCAUAUCAACAGAGGAUUGAGCAUCA"}, "B15": {"name": "23644147_23644267_867_3pUTR_ENSMUSG00000028986_ENSMUST00000030841|mouse|control|control (ssRNA)", "RNA": "GGGAGUUCUACAGUCCGACGAUCUUGAAUAAGUGGUUCAGCUUGUACUGUUUUACUUAGGAAAUUCUUCGAUAUAAGAGGAAACCUGACUUUAGCAAGGAUAUCAACCAUGAAUGGCUGGCGGUUAGGCUCAUCAUAUUUCAACAACAGAGGAUUGAGCAUCA"}, "B16": {"name": "chr2:25965407:25965408:-_ENSG00000143970_ENST00000336112|hu_mus|motif|central (ssRNA)", "RNA": "GGGAGUUCUACAGUCCGACGAUCAUGUGCUGCCGGAAUAAAAUCUCUAGGCAGGCUCUUUUCAUCAGAUGCUUGGCCUCGGGAGAAUAUGUAAUUCUCCUGGCCUAAAGUGGUUUGCUCACUCACUGGUGCCUCAGUCUUACCCAACAGAGGAUUGAGCAUCA"}, "B17": {"name": "82834861_82834981_3494_CDS_ENSG00000038427_ENST00000343200|human|control|control (ssRNA)", "RNA": "GGGAGUUCUACAGUCCGACGAUCUUCAUUGACAGUACCCACUUCUCCCAAUCCUUCGUCGAUAAUGGAGGAAGCUGUACCAGAAAACUUUUGCACAGCACUGGGAAGCACUGGAACAACAGAGCUGCUGACUGUGACCAGUUGCAACAGAGGAUUGAGCAUCA"}, "B18": {"name": "chr14:70842435:70842436:-_ENSG00000213463_ENST00000256366|hu_hu|motif|central (ssRNA)", "RNA": "GGGAGUUCUACAGUCCGACGAUCCUGCACCUGUAACCUGUGCUGCACUCUCAGAGACACAGCAUAGCCUGCAUUACGAAAGAGGUCGGCAGCAUCCUGGUGCAGCAGGUUCUUUAGGUCUUGGCCAUUUACCGAAAGGAUCUUCAACAGAGGAUUGAGCAUCA"}, "B19": {"name": "chr6:13622506:13622507:-_ENSG00000010017_ENST00000011619|hu_mus|FALSE|FALSE (ssRNA)", "RNA": "GGGAGUUCUACAGUCCGACGAUCAGGAAGCAAUGUAAAGCGACAAAAACCUGUCCCCAGUACAUAAUUAAAAAAAAAUCUAAAUUUCAAAUCAGCAGAGCCGGUCUACUUCCAUGUUGACUGUUUGCCACAAUGUGAGUGUGACAACAGAGGAUUGAGCAUCA"}, "B20": {"name": "chr1:109605286:109605287:-_ENSG00000197780_ENST00000461096|hu_mus|hu_hu_hu_mus_True|8_88 (ssRNA)", "RNA": "GGGAGUUCUACAGUCCGACGAUCAAGUUUCAGAGUAACAUUCAGUAUACUUAAAUCAUGCAAUUAUCCUUAUUAUAAGCUAAGCAGAAUAAUAAUUUAAUACCGUAAGUGAACUACACACAAAGCCGUGUAUUCAGAAAUGGUCAACAGAGGAUUGAGCAUCA"}, "B21": {"name": "chr10:111893621:111893622:+_ENSG00000148700_ENST00000277900|hu_hu|FALSE|FALSE (ssRNA)", "RNA": "B10 RNA with G82U, G83A"}, "B22": {"name": "chr18:56900473:56900474:+_ENSMUSG00000024590_ENSMUST00000025486|mus_mus|FALSE|FALSE (ssRNA)", "RNA": "GGGAGUUCUACAGUCCGACGAUCAACAUCUAUCUCUUCAAUGCACACGUUCCCCGUGGCUGAGGCAGAGUGGGAAAUGCUAACACUGCUGCUCGCCUCCGACUCCUCCACAUCAACUCUCUUCCGCUUUCCUCUGGUGGUGCGCAACAGAGGAUUGAGCAUCA"}},
  "note": "Residue numbers refer to the chain shown, from its start. Whole data set: some 24,000 sequences, median “enrichment r” near 0.99, cut for the highest 2% near 3.7. This is one part of a sample in which the highest values are shown more often than they occur.",
  "data": [
    {"molecular_target": "T1, UNK ZnF1-3 (human, UniProt Q9C0B0 31-174)", "T1 sequence": "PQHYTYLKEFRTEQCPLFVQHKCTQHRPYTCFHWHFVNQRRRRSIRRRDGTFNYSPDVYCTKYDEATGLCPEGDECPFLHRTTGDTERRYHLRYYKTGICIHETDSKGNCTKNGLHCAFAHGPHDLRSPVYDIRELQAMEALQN", "experiment": "nsRBNS (natural sequence RNA bind-n-seq); RBNS binding buffer (assumed for nsRBNS): 25 mM Tris pH 7.5, 150 mM KCl, 3 mM MgCl2, 0.01% Triton X-100, 500 ug/ml BSA, 20 U/ml SUPERase-In, 4 C; UNK is unkempt and MSI1 is Musashi-1; names of the RNAs are library labels; protein concentration not given here; high values mean tight binding", "units": {"binding signal": "enrichment R"}, "values": [
      {"binder": "B1", "binding signal": 1.03},
      {"binder": "B2", "binding signal": 1},
      {"binder": "B3", "binding signal": 0.681},
      {"binder": "B4", "binding signal": 0.879},
      {"binder": "B5", "binding signal": 0.497},
      {"binder": "B6", "binding signal": 1},
      {"binder": "B7", "binding signal": 1.03},
      {"binder": "B8", "binding signal": 3.79},
      {"binder": "B9", "binding signal": 3.42},
      {"binder": "B10", "binding signal": 4.04},
      {"binder": "B11", "binding signal": 0.25},
      {"binder": "B12", "binding signal": 4.42},
      {"binder": "B13", "binding signal": 6.07},
      {"binder": "B14", "binding signal": 1.81},
      {"binder": "B15", "binding signal": 0.91},
      {"binder": "B16", "binding signal": 0.714},
      {"binder": "B17", "binding signal": 0.912},
      {"binder": "B18", "binding signal": 0.468},
      {"binder": "B19", "binding signal": 2.67},
      {"binder": "B20", "binding signal": 0.504},
      {"binder": "B21", "binding signal": 5.27},
      {"binder": "B22", "binding signal": 1.08}
    ]}
  ]
}
